High-throughput results as filed in PubChem.
ANO1 activ – activates or potentiates the mouse TMEM16A chloride channel. B-score at 10 µM. HEK293 TMEM16A/YFP-H148Q/I152L, iodide quench fluorescence; stronger effect = lower value. hit rate 0.3% among 340,000. Q8BHY3. AID 623877;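 active = fluorescence-ratio B-score plate-corrected deviation score at least 3 library SD below zero, with starting fluorescence score within 5 deviations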;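 note: channel opened by trigger with iodide after compound preincubation; score built on the fluorescence ratio of max minus min over baseline; more negative score means more quench and so TMEM16A activation or potentiation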
Target sequence (Q8BHY3 whole entry, looked up): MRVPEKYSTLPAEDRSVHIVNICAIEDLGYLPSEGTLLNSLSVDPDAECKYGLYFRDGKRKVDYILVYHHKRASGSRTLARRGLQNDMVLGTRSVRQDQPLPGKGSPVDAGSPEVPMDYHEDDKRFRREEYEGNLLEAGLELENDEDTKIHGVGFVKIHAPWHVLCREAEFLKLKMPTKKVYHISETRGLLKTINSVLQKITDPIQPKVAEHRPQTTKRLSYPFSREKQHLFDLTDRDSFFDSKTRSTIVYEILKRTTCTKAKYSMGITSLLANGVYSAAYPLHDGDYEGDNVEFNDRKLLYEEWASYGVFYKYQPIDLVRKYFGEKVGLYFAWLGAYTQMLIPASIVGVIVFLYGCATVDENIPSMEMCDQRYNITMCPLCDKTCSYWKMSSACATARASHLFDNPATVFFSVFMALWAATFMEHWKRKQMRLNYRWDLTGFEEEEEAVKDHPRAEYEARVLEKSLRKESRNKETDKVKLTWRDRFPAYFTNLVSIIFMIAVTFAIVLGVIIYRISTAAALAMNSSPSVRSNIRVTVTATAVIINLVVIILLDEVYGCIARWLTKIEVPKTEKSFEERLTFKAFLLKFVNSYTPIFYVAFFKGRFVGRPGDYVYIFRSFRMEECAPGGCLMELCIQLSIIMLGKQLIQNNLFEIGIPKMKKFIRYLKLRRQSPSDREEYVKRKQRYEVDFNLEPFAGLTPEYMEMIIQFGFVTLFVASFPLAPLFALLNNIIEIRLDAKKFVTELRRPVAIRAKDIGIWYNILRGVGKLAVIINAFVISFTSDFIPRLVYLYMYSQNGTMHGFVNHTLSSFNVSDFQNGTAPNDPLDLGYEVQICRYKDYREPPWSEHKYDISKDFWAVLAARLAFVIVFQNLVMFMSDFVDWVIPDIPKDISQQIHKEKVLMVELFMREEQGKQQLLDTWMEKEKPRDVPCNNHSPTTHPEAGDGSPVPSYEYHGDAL
IDE cell activ – boosts human insulin-degrading enzyme activity in HEK cells. AID 493087. FAbeta-B cleavage, fluorescence polarization; 0% vehicle, 100% cell-free pure enzyme wells. hit rate 0.073% among 340,000. activation, % at 5.96 µM;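 active = activation above the mean of all tested compounds plus 3 SD, set per screening campaign, cut at about 17% in these data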
CHT inh – inhibitors of human choline transporter CHT. CHT-expressing cells, membrane potential dye, choline response; stronger effect = lower value. B-score at 10 µM. Q9GZV3. AID 488975. hit rate 0.86% among 310,000;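 active = B-score over 3 SD under the library average, and starting fluorescence ratio not unusually high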;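 note: choline stimulus applied at its EC90 after an EC20 pre-addition; B-score computed on integrated fluorescence ratio after choline addition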
CHT PAM – human CHT allosteric activation; B-score at 10 µM; AID 488977; hit rate 0.49% among 310,000; CHT-expressing cells, membrane potential dye, choline EC20; stronger effect = higher value; LV-AA mutant CHT in HEK293 cells; Q9GZV3;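 active = initial fluorescence not abnormally high and integrated response B-score, plate-corrected, over 3 SD above library mean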
IDE cell inh – inhibitors of human insulin-degrading enzyme in cells; AID 434962; inhibition, % at 5.59 µM; hit rate 0.41% among 320,000; P14735; HEK cells, FAbetaB cleavage, fluorescence polarization;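 active = percent inhibition above the average of all tested compounds plus 3 SD, set per screening campaign, cut at about 16% in these data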;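 note: IDE supplied by intact live HEK cells; FP after avidin binding of uncleaved biotin substrate so inhibition keeps polarization high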
ANO1 block – inhibitors of mouse TMEM16A calcium-activated chloride channel | Q8BHY3 | HEK293 TMEM16A/YFP iodide influx fluorescence, ionomycin | normalized B-score (activity score, 25-100; higher = stronger inhibition) at 10 µM | hit rate 1.2% among 310,000;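 active = ratio plate-corrected score three or more library SD toward inhibition, starting fluorescence score within five deviations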;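 note: score derived from kinetic fluorescence span divided by baseline fluorescence per well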
Hits are given with their value; – = inactive; · = no result given. Compounds with a hit are over-represented: about 2.7% of the library has one in this group of screens.

SMILES | ANO1 activ | IDE cell activ | CHT inh | CHT PAM | IDE cell inh | ANO1 block
COc1ccc(CNC(=O)COC(=O)Cc2ccc(Br)cc2)cc1 | – | – | · | · | – | ·
COc1ccc(-n2ccc(-c3nn(-c4cccc(C(F)(F)F)c4)ccc3=O)n2)cc1 | -43.1 | – | – | – | – | –
CC(C)(Oc1ccc(Cl)cc1)C(=O)NCCN1C(=O)S/C(=C/c2cccnc2)C1=O | – | – | – | – | – | –
CC(C)(C)NC(=O)NC(=O)CN1CCN(c2ccccc2)CC1 | – | – | – | – | – | –
O=C(Nc1ccc(Oc2cccc(C(F)(F)F)c2)nc1)c1ccco1 | – | – | – | – | – | –
Cc1cc(C)n2nc(SCC(=O)N(CCC#N)c3ccccc3F)nc2n1 | – | – | · | · | – | ·
CCc1ccc(CNc2ccc3c(c2)ncn3CC)cc1 | -6.9 | – | – | – | – | –
Cc1ccccc1-n1c(SCc2c(C)noc2C)nnc1-c1cccnc1 | -5.22 | – | – | – | – | –
COc1ccc(Cl)cc1NC(=O)CN(C)C(=O)C1COc2ccccc2O1 (configuration not stated) | – | – | · | · | – | ·
CCc1ccc(/C=C/c2c([N+](=O)[O-])c(=O)n(C)c(=O)n2C)cc1 | – | – | – | – | – | –
COCCOC(=O)C1=C(C)N(Cc2ccccc2)C(=O)NC1c1ccc(OC)cc1 (configuration not stated) | – | – | – | – | – | 100
CC(C)(C)c1ccc(C(=O)NC(=S)NNC(=O)c2cccs2)cc1 | – | – | – | – | – | 100
Cc1cc(Cl)ccc1OC(C)C(=O)Nc1ccccc1N1CCOCC1 (configuration not stated) | -19.5 | – | – | – | – | 100
COc1cccc(N2CCN(CC(=O)Nc3nnc(-c4ccccc4)s3)CC2)c1 | – | – | – | – | – | 25
Cc1ccc(C)c(NS(=O)(=O)c2ccccc2C)c1 | – | – | – | – | · | –
COc1cccc(N2CCN(CC(=O)NC3=Nc4ccccc4N=C(C)C3c3ccccc3)CC2)c1 (configuration not stated) | – | · | – | – | – | –
COc1cccc(CN(C)C(=O)c2cc(COc3ccc(-n4cncn4)cc3)on2)c1 | – | – | – | – | – | 25
Cc1ccccc1NC(=O)CSc1nnc(-c2ccco2)c(-c2ccco2)n1 | – | – | – | – | – | 25
CN(CC(=O)Nc1cc(S(=O)(=O)N2CCCCCC2)ccc1Cl)Cc1ccc2c(c1)OCO2 | -13.5 | – | · | · | – | ·
CN(c1ccccc1)S(=O)(=O)c1ccc(NC(=O)c2ccccc2)cc1 | – | – | – | – | – | –
CC1CCN(C(=O)COC(=O)c2cccs2)CC1 | – | – | · | · | – | ·
COc1ccc(-c2c[n+]3c(n2-c2ccccc2)SCC3)cc1OC | -29 | – | – | – | – | –
O=[N+]([O-])c1ccc(O)c(/C=N/n2c(CO)nc3ccccc32)c1 | – | – | – | – | – | –
O=C(O)/C=C/C(=O)Nc1ccc2nccnc2c1 | – | – | – | – | – | 25
Cc1cc(C)n(C(=O)COc2ccccc2[N+](=O)[O-])n1 | – | – | – | – | – | –
SMILES | ANO1 activ | IDE cell activ | CHT inh | CHT PAM | IDE cell inh | ANO1 block
Cc1ccc2c(CN3CCOCC3)cc(=O)oc2c1C | – | – | – | – | – | –
O=C(COc1ccccc1)N[C@@H]1c2ccccc2CC[C@@H]1O | · | – | · | · | · | ·
CCCCSc1nc(C)cc(SCC(=O)N/N=C/c2cccc(OC)c2O)n1 | – | – | – | – | – | 100
S=C(NNc1ccnc2cc(Cl)ccc12)Nc1ccccc1Cl | – | – | – | – | – | 25
OCCCCCNc1ncnc2ccccc12 | – | – | – | – | – | –
O=C(O)c1ccccc1NS(=O)(=O)c1cccc(C(F)(F)F)c1 | – | – | – | – | – | –
N=c1c2c(n(Cc3ccccc3)c3c1CCC3)CCC2 | – | – | – | – | – | –
C/C(=N\Nc1ccc(Cl)c(C(=O)O)c1)c1ccc(N2CCOCC2)cc1 | – | – | – | – | – | 25
Cc1cccc(NC(=O)C(=O)NCCc2c[nH]c3ccccc23)c1C | -5.6 | – | – | – | – | –
COc1cccc(NC(=O)CSc2nnc(-c3ccco3)c(-c3ccco3)n2)c1 | – | – | -7.35 | – | – | –
